Compounds with a hit are over-represented: about 4.5% of the library has one in this group of screens.
hgDAF12 agonist: agonists of H. glycines DAF-12 nuclear receptor; HEK293 GAL4-hgDAF12 UAS-luciferase reporter, agonist luminescence; normalized to butyrate control; activation, % at 6.8 µM; hit rate 1.8% among 370,000; AID 687014;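 active = activation above a cutoff set at the mean of all screened compounds plus 3 SD, cut at about 10% in these data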;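 note: 0% = DMSO wells and 100% = sodium butyrate wells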
GAA850 FXN act: increases GAA850 frataxin promoter reporter activity; HEK293 lucGAA850 FXN promoter luciferase reporter, 24 h; percent of 10 µM SAHA response; activation, % at 6 µM; hit rate 0.56% among 360,000;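 active = activation above the average of all compounds screened plus 3 SD, cutoff fixed separately per campaign, cut at about 7.5% in these data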;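 note: 0% = DMSO wells and 100% = 10 µM SAHA wells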
ssDAF12 agonist: activators of S. stercoralis DAF-12 nuclear receptor. HEK293 ssDAF-12/GRIP1 lit1-tk-luc reporter, luminescence; % of 3 µM dafachronic acid response. activation, % at 6.8 µM. hit rate 1% among 370,000. AID 652126;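 active = activation above the mean over all tested compounds plus 3 SD, cut at about 0.9% in these data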;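 note: 0% = DMSO-only wells and 100% = 3 µM delta7-dafachronic acid wells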
DAX1 inh-1: DAX1 (NR0B1) inhibition, primary screen | AID 652010 | inhibition, % at 6.8 µM | hit rate 1.1% among 370,000 | HEK293T StAR-luciferase reporter, SF-1/DAX-1 repression relief;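 active = inhibition above the mean over all tested compounds plus 3 SD, cut at about 3.6% in these data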;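 note: 0% = DAX-1 cells with DMSO and 100% = cells lacking DAX-1 with DMSO; higher inhibition means more luminescence from relief of DAX-1 repression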
hcDAF-12 act: activators of H. contortus DAF-12 nuclear receptor; AID 652067; hit rate 1.4% among 370,000; HEK293 hcDAF-12 lit1-tk-luc reporter, luminescence; 0% DMSO, 100% Δ7-dafachronic acid; activation, % at 6.8 µM;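 active = activation above the mean of all tested compounds plus 3 SD, cut at about 5.5% in these data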;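 note: 100% = response to 3 µM Δ7-dafachronic acid high control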
DAX1 inh-2: NR0B1 (DAX1) inhibition; P51843; HEK293 Gal4-DAX1 luciferase reporter, luminescence; inhibition, % at 6.75 µM; hit rate 0.99% among 340,000;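 active = inhibition above the mean over all tested compounds plus 3 SD, cut at about 4.2% in these data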;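 note: 0% = DAX1-transfected cells with DMSO and 100% = empty-vector control cells with DMSO; inhibition shows as a rise in luminescence from relieved DAX1 repression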
Target sequence (P51843 207-470 limits assumed): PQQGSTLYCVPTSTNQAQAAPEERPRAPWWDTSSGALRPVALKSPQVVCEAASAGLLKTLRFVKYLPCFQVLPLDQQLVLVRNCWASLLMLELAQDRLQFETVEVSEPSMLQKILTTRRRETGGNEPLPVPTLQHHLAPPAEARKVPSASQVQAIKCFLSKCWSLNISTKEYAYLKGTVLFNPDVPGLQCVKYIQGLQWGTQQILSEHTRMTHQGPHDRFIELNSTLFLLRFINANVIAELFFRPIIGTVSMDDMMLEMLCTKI
DAX1 inh confirm: NR0B1 (human) inhibition, confirmation. shares compounds with DAX1 inh-1. hit rate 87% among 2,400. inhibition, % at 6.8 µM. HEK293T StAR-promoter luciferase reporter, SF-1/DAX-1 repression;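 active = inhibition above the average of every tested compound plus 3 SD, cut at about 3.8% in these data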;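 note: 0% = DAX-1 cells with DMSO and 100% = no DAX-1 control cells with DMSO; active compounds raise luminescence by relieving repression of the StAR reporter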
Target sequence (P51843 whole entry, looked up): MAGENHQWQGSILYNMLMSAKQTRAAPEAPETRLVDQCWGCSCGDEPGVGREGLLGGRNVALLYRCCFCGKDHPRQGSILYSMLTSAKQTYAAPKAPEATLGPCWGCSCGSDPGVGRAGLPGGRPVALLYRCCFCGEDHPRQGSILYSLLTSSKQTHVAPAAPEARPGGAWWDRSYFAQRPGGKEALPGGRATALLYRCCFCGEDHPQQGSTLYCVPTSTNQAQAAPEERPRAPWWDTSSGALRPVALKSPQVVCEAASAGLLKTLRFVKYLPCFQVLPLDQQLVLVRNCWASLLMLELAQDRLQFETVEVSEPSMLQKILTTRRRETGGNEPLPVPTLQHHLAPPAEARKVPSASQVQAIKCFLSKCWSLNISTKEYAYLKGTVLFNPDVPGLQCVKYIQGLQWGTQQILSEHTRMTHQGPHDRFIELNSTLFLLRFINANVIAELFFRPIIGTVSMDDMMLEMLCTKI
SF1 AF2mut Luc: counter-screen for DAX1 inhibitors: nonselective inhibitors with SF-1 AF2 mutant; hit rate 78% among 2,400; shares compounds with DAX1 inh-1; inhibition, % at 6.8 µM; HEK293 StAR-luciferase, luminescence;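 active = inhibition above the mean of all tested compounds plus 3 SD, cut at about 3% in these data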;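 note: 0% = DAX-1 transfected cells with DMSO and 100% = cells without DAX-1 with DMSO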
An asterisk follows results filed as active; . = no result shown.

SMILES	hgDAF12 agonist	GAA850 FXN act	ssDAF12 agonist	DAX1 inh-1	hcDAF-12 act	DAX1 inh-2	DAX1 inh confirm	SF1 AF2mut Luc
COc1ccc(C(=O)CSc2nccn2C)c(OC)c1	11.1*	3.7	-0.3	6.9*	2.7	1.1	5.5*	2.6
Cc1cccc(C(=O)Nc2ccn(C)n2)c1	8.4	0.1	-0.6	4.9*	-0.1	1.9	5.8*	3.0*
CC1=C(/C=C/C(C)=C/C=C/C(C)=C\C(=O)O)C(C)(C)CCC1	-4.9	-0.5	-1.4	5.9*	-2.8	-1.4	17.9*	7.5*
Brc1ccc(NC2=Nc3ccccc3CC2)cc1	3.7	3.7	-1.1	1.6	2.8	0.8	.	.
O=C(O)c1cc(/C=C/c2ccc(N3CCOCC3)cc2)nc2ccccc12	6.1	0.9	0.0	5.5*	5.1	-2.5	7.2*	2.2
COc1ccc(-n2c(SCC(=O)Nc3ccc4cn[nH]c4c3)nnc2-c2ccccc2)cc1	2.7	.	-1.7	-1.6	-1.9	.	.	.
COC(=O)[C@@]1(C(C)C)N=C(c2cc(OC)c(OC)c(OC)c2)[C@]2(O1)C(=O)N(Cc1cn(Cc3ccccc3)nn1)c1ccc(F)cc12	-0.4	.	-1.5	-0.4	-2.8	.	.	.
COC(=O)c1ccc(CSc2nnnn2C)o1	1.9	3.2	-0.8	0.0	-1.0	0.4	.	.
O=C(c1ccc(F)cc1)n1ccc(-c2cnc(-c3ccccc3)s2)n1	12.8*	4.1	0.9*	5.0*	5.9*	2.6	12.5*	5.5*
C/C(=N\NC(=O)c1cc2c(s1)CCC(C)C2)c1ccc[nH]1 (stereo unspecified)	7.6	3.1	0.2	6.2*	5.5	1.6	7.3*	4.4*
O=C(CCN1C(=O)/C(=C\C=C\c2ccccc2)SC1=S)Nc1cccc(C(=O)O)c1	2.0	2.9	-0.5	4.9*	0.5	1.8	6.2*	1.7
CCOc1ccc(-c2cn3ccccc3n2)cc1	10.1	1.8	0.2	9.9*	5.8*	-3.2	13.9*	4.4*
COc1ccc2oc(C(=O)N3CCc4ccccc43)c(C)c2c1	7.2	-2.5	0.7	10.7*	3.9	-1.6	15.4*	5.3*
CC(c1ccccn1)N(C)C(=O)c1ccc2nc(Cc3ccccc3F)oc2c1 (stereo unspecified)	8.5	3.5	-0.9	4.8*	3.0	1.5	5.3*	4.4*
Cc1nnc(NC(=O)c2cc3ccccc3o2)s1	7.2	3.0	-0.4	1.2	3.9	1.9	.	.
COc1ccc2oc(C(=O)NCCC(C)C)c(C)c2c1	9.2	3.5	0.4	6.1*	5.0	1.8	14.1*	6.2*
Cc1ccc2nc(-c3cccc(Br)c3)c(Cc3ccccn3)n2c1	7.6	.	1.1*	5.1*	2.0	.	7.8*	5.0*
COc1ccc(C(=O)C2(C(=O)NCc3ccccc3)CC(c3ccccn3)=NO2)cc1 (stereo unspecified)	-3.4	.	-1.1	0.2	-1.2	.	.	.
O=C(CCCN1C(=O)S/C(=C/C=C/c2ccccc2)C1=O)Nc1ccc(C(=O)O)cc1	0.1	-3.6	-0.7	5.3*	3.5	0.6	5.2*	3.8*
COc1ccccc1OCc1cc(C(=O)N(C)CCC2CCCCO2)no1 (stereo unspecified)	10.7*	0.1	0.2	5.0*	2.8	1.9	7.1*	2.8
Cc1ccc(C(=O)NCc2ccc(F)cc2)s1	3.4	3.7	-1.1	0.2	0.1	1.4	.	.
COc1ccc(CCNC(=O)c2cnc(C)cn2)cc1	1.4	1.4	-1.0	-0.6	3.0	0.4	.	.
C=CCN1C(=O)[C@H]2CCC=C[C@H]2[C@@H]1c1cccc(C)c1	-0.2	-1.2	-0.2	-0.2	-0.9	-0.9	.	.
COc1ccc(C2OCC(C)(C)CO2)cc1OC	0.2	1.6	-1.3	-0.5	-0.1	1.2	.	.
CN(C(=O)c1cccc(NC(=O)Cc2ccc(NC(=O)C3CCN(C(=O)C4CC4)CC3)cc2)c1)C1CCC1	-0.4	1.1	-0.2	5.0*	0.8	-1.9	1.5	2.3
SMILES	hgDAF12 agonist	GAA850 FXN act	ssDAF12 agonist	DAX1 inh-1	hcDAF-12 act	DAX1 inh-2	DAX1 inh confirm	SF1 AF2mut Luc
O=C1COc2ccc(C(=O)COC(=O)c3cc(S(=O)(=O)NCc4ccccc4)ccc3O)cc2N1	1.5	1.6	-1.8	0.2	0.5	2.1	.	.
Cc1c(Cc2ccccc2)c(=O)oc2c(C)c(OC(C)C(=O)NCC3CCC(C(=O)O)CC3)ccc12 (stereo unspecified)	-2.8	0.8	-1.0	0.9	0.6	3.1	.	.
CCCN1CCc2c(sc(NC(=O)CCS(=O)(=O)c3ccccc3)c2C(=O)OC)C1	0.1	3.3	-0.1	7.3*	1.1	0.7	7.9*	4.7*
CC1CCC2(CC1)CCN(CCCOC(=O)Nc1cccc(C(F)(F)F)c1)C2=O (stereo unspecified)	0.6	.	-1.0	-2.9	-0.7	.	.	.
CN1CCCN(C(=O)C2CCCN(C(=O)c3ccc4c(c3)NC(=O)CS4)C2)CC1 (stereo unspecified)	-1.2	.	-1.3	0.4	0.9	.	.	.
CC(=O)N1CCN(c2ccc(NC(=O)c3ccc(C)cc3)cc2)CC1	-0.3	-1.7	-1.4	-0.3	-1.9	0.0	.	.
Cc1ccc(NC(=O)CCCNC(=O)c2ccc(Cl)cc2)c(O)c1	7.6	2.5	0.8	5.3*	6.4*	0.2	4.1*	3.7*
CCSc1nnc(SCC(=O)NC2CCCCC2)s1	0.2	-1.5	-1.3	-0.5	0.0	-0.1	.	.
COc1ccc(NC(=O)CSc2nccn2Cc2ccco2)cc1	8.2	3.5	-0.1	5.2*	1.0	0.8	6.8*	6.0*
CCOC(=O)Cc1c(C)nc2c(-c3cccc(Br)c3)cnn2c1C	1.0	1.3	-0.1	-0.2	1.7	0.6	.	.
CCCC[C@@H]1CNC(=O)C(=O)N1CCCCC1CCCCC1	-0.2	.	-0.5	0.3	-0.1	.	.	.
CCCCNC(=O)C1CCCN1C(=O)Nc1ccc(Cl)cc1 (stereo unspecified)	1.8	.	-1.4	-0.3	-0.2	.	.	.
O=C(O)/C=C/c1cnn(-c2ccccc2)c1	2.6	0.2	-0.9	5.0*	1.1	-2.5	7.3*	3.5*
COC(=O)[C@]12C[C@H](CC(=O)N3CCOCC3)C(=O)N(CCC3=CCCCC3)C1=C[C@H](C1CCCC1)O[C@@H]2C	-1.9	.	-1.8	-0.3	-1.5	.	.	.

Screening results deposited in PubChem by The Scripps Research Institute Molecular Screening Center.
